Source: PubChem
Compounds with a hit are over-represented: about 1.4% of the library has one in this group of screens.
LEDGF integ inh: blocks HIV-1 LEDGF/p75-dependent DNA integration | TR-FRET IN-LEDGF/p75 DNA integration, Eu/Cy5 | inhibition, % at 3.7 µM | 370,000 compounds, 0.64% hits;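 active means inhibition above the screen-wide mean plus 3 SD, cut at about 13% in these data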;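 further: signal is the Cy5 over europium emission ratio at 671 and 618 nm; 0% = plate median of compound wells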
MBD2 inh: MBD2-methylated oligo binding inhibition; Q9UBB5; TR-FRET, MBD2 binding to methylated oligonucleotide; inhibition, % at 4.4 µM; 370,000 compounds, 0.31% hits; in the data active means inhibition above about 13%
CASP6 VEID inh: caspase-6 (human) enzyme inhibition; AID 686996; inhibition, % at 12.5 µM; purified caspase-6, Z-VEID-R110 cleavage fluorescence; 350,000 compounds, 0.53% hits;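 active means mean inhibition across replicates at least about 35%, with every replicate also reaching that limit, limit read from the data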;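 further: 0% = median of neutral control wells and 100% = no fluorescence left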
UHRF1 binding: UHRF1 methyl-DNA binding inhibition; inhibition, % at 4.4 µM; UHRF1 binding to methylated oligo, TR-FRET; 370,000 compounds, 0.75% hits; in the data active means inhibition above about 21%;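 further: UHRF1 SRA domain binding a hemimethylated CpG hairpin DNA probe; 0% = median of test compound wells and 100% = reference inhibitor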
Target sequence (Q96T88 whole entry, looked up, the tested form may be a part): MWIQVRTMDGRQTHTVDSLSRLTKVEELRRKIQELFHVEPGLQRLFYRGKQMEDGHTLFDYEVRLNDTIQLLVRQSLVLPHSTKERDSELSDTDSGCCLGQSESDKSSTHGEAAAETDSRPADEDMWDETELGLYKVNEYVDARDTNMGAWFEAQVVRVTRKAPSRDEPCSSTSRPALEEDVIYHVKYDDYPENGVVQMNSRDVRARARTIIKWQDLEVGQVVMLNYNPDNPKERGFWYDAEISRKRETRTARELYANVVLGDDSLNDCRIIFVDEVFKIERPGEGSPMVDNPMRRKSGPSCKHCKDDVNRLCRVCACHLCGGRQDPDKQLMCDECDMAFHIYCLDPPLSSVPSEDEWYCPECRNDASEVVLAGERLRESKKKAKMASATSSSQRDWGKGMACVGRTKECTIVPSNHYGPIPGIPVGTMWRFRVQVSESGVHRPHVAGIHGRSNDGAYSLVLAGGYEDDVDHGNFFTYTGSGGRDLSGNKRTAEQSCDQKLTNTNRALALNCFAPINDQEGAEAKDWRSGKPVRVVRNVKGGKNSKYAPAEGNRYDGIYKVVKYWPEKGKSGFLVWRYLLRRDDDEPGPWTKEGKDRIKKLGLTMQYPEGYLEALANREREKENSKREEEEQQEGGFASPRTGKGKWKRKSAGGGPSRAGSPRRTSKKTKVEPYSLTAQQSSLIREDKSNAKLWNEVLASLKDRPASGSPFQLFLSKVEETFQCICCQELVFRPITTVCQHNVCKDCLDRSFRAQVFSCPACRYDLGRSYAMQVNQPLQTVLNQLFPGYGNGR
An asterisk follows results filed as active; . = no result given.

SMILES | LEDGF integ inh | MBD2 inh | CASP6 VEID inh | UHRF1 binding
Cc1ccc(S(=O)(=O)N2C[C@@H](O)COC[C@H]3O[C@@H](CC(=O)N[C@@H]4CCN(Cc5ccccc5)C4)CC[C@@H]32)cc1 | . | . | -2 | .
Cc1ccc(NC(=O)CCS(=O)(=O)c2cc3[nH]c(=O)c(=O)[nH]c3cc2C)cc1 | 0 | -6 | 37* | 0
COc1ccc(NC(=O)N(C)C[C@H]2Oc3ccc(NS(=O)(=O)c4ccc(F)cc4)cc3CC(=O)N([C@H](C)CO)C[C@@H]2C)cc1 | . | . | 1 | .
O=C(O)c1ccccc1NS(=O)(=O)c1ccc(NN=Cc2ccccc2F)c([N+](=O)[O-])c1 | 0 | -8 | 41* | 33*
COc1cccc(NS(=O)(=O)c2ccc3c(c2)C2C=CCC2C(c2ccc(C(=O)O)cc2)N3)c1 (configuration not stated) | 44* | 1 | . | 8
O=C(c1cccc(F)c1)N1CC(=O)N2[C@H](CO)[C@H](c3ccc(C4=CCCC4)cc3)[C@@H]2C1 | . | . | 0 | .
CCc1ccc(N=C2NC(=O)/C(=C/c3cc(Br)c(OCC(=O)O)c(OC)c3)S2)cc1 | 0 | 9 | 64* | 5
CC(C)NC(=O)N(C)C[C@H]1OCCCC[C@H](C)Oc2ccc(NS(=O)(=O)c3ccc(Cl)cc3)cc2C(=O)N([C@H](C)CO)C[C@H]1C | . | . | 4 | .
CCCN(CCC)Cc1cc(=O)oc2cc3c(cc12)CCC3 | -1 | -6 | -1 | 31*
C[C@@H](NC(=O)C[C@@H]1CC[C@H](NS(=O)(=O)c2cccc(F)c2)[C@@H](CO)O1)c1ccccc1 | . | . | -2 | .
CCC(=O)N1C[C@@H]2[C@H](c3ccccc31)[C@H](CO)N2C(=O)Nc1ccccc1F | . | . | -2 | .
Cc1ccc(S(=O)(=O)/N=C2/C=C(C3C(=O)CC(C)(C)CC3=O)C(=O)c3ccccc32)cc1 | 40* | -13 | . | 4
NN1C(=O)c2cccc3c(C(=O)O)ccc(c23)C1=O | -1 | -10 | . | -5
C/C(=N\NC(=O)c1ccccc1C)c1ccc(NC(=O)c2cccs2)cc1 | -1 | -1 | . | 39*
O=C(Oc1c(CN2CCOCC2)cc(Cl)c2cccnc12)c1ccccc1F | -4 | 13 | -2 | 22*
CCOC(=O)c1c(NC(=O)C2c3ccccc3Oc3ccccc32)sc(C(N)=O)c1C | 0 | 5 | . | 22*
C=CCCC1CN(Cc2ccco2)S(=O)(=O)c2c(F)cccc2O1 (configuration not stated) | 8 | -7 | 3 | -1
Oc1cc(Nc2cccnc2)cc2cccnc12 | 0 | -6 | 36* | 0
COC(=O)C1C(c2ccc(OC)c(OC)c2)NC(c2ccc(OC)c(OC)c2)C(C(=O)OC)S1(=O)=O (configuration not stated) | 10 | 8 | 0 | 23*
O=C(N/N=C/c1cccs1)c1ccccn1 | -8 | 0 | . | -5
CC(C)NC(=O)C(Cc1ccccc1)N1C(=O)c2ccccc2C1=O (configuration not stated) | 2 | 1 | . | 4
Cc1ccc(S(=O)(=O)N(C)C[C@H]2Oc3ccc(NC(=O)Nc4ccccc4)cc3C(=O)N([C@H](C)CO)C[C@H]2C)cc1 | . | . | 0 | .
Cc1noc(C)c1S(=O)(=O)N(C)C[C@@H]1Oc2c(cccc2N(C)C)C(=O)N([C@@H](C)CO)C[C@H]1C | . | . | -2 | .
O=C1Cc2cc(S(=O)(=O)N3CCN(c4ccc(C(=O)O)cc4)CC3)ccc2N1 | -4 | -6 | 38* | -1
C(=C\c1ccc(C2[C@H]3CNC[C@@H]2N3Cc2ccccn2)cc1)/c1ccccc1 (some centres not stated) | . | . | 50* | .
SMILES | LEDGF integ inh | MBD2 inh | CASP6 VEID inh | UHRF1 binding
O=C(N/N=C\c1ccc([N+](=O)[O-])o1)c1cncc(Br)c1 | 11 | 3 | 39* | 2
CC1=C(C(=O)N(C)C)CC(CC(=O)NCc2cccs2)C(=O)N1Cc1ccc(F)cc1 (configuration not stated) | -1 | 8 | . | 24*
COc1ccccc1NS(=O)(=O)c1cccc(NC(=O)Nc2ccc(Cl)cc2)c1 | 5 | 4 | 6 | 26*
CCC(=O)N(C)C[C@H]1Oc2cc(-c3ccccc3C)ccc2S(=O)(=O)N([C@H](C)CO)C[C@H]1C | . | . | -1 | .
O=C(c1cccc(S(=O)(=O)N2CCOCC2)c1)N1CCCCCC1 | 3 | 1 | . | 40*
CCC(=O)NC[C@H]1[C@H](c2ccccc2)[C@@H](CO)N1C(=O)C1CCC1 | . | . | -2 | .
O=C(O)c1cccc2cc(-c3ccccc3)oc(=O)c12 | -3 | 0 | 2 | 2
CCCOc1ccc(N2CC(C(=O)Nc3ncccc3C)CC2=O)cc1 (configuration not stated) | 0 | 5 | . | 2
O=S(=O)(Nc1cc(Sc2cccc3cccnc23)c(O)c2ccccc12)c1ccc(F)cc1 | 24* | -37 | 0 | -15
CO[C@@H]1CN(C)C(=O)c2ccc(NC(=O)c3ccno3)cc2OC[C@@H](C)N(S(C)(=O)=O)C[C@H]1C | . | . | 1 | .
C[C@@H]1COc2cc(N3CCC[C@H]3CO)ccc2S(=O)(=O)N1 | 3 | -3 | -3 | -1
O=S(=O)(c1ccc2nc(N3CCN(c4ccccc4F)CC3)ccc2c1)N1CCCCC1 | 2 | 7 | 0 | 18
O=C1NC[C@H](CCCCN2C[C@H](Cc3ccc(O)cc3)N(CCc3ccc(O)cc3)C(=O)C2=O)N(Cc2ccccc2)C1=O | 0 | 12 | 9 | 22*
